Source: the supplement of paper PMC10849652
About 7,900 targets were measured; listed, in parts, are those with a hit and a random draw of the rest. About 0.6% of all pairs of compound and target were hits. A number with no mark means an inactive call.

Assays:
Assay in all cases: log2 fold change, soluble protein after heating vs DMSO (PISA); higher = thermal stabilisation; K562 cells, 10 uM, 30 min; active = over 0.2 and 3.5 SD of the protein, either way, in both replicates (recomputed)
bafetinib = compound: Cc1ccc(NC(=O)c2ccc(CN3CC[C@H](N(C)C)C3)c(C(F)(F)F)c2)cc1Nc1nccc(-c2cncnc2)n1 [bafetinib]
How it was run: (§1)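 K562 cells at 2×10^6 cells/mL were given 10 μM compound for 30 min. Aliquots then went through 3 min of heating across 48°C-58°C, were pooled, and were extracted in PBS with 0.5% NP-40 at 4°C, and the supernatant after 21,000xg for 90 min was quantified by TMTpro 16plex LC-MS/MS with channel sums equalised. Thermal stability relative to control samples, from duplicates, is given as log2 fold change.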

[1] = compound: Cc1cccc(CC(=O)N2CCc3c2ccc(-c2cn(C)c4ncnc(N)c24)c3F)n1
How it was run: as §1

dasatinib = compound: Cc1nc(Nc2ncc(C(=O)Nc3c(C)cccc3Cl)s2)cc(N2CCN(CCO)CC2)n1 [dasatinib]
How it was run: as §1

[2] = compound: Cn1cc(-c2ccc3c(c2)CCN3C(=O)Cc2cccc(C(F)(F)F)c2)c2c(N)ncnc21
How it was run: as §1

[3] = compound: Cn1cc(-c2ccc3nnc(C(F)(F)c4ccc5ncccc5c4)n3n2)cn1
How it was run: as §1

tipifarnib = compound: Cn1cncc1[C@@](N)(c1ccc(Cl)cc1)c1ccc2c(c1)c(-c1cccc(Cl)c1)cc(=O)n2C [tipifarnib]
How it was run: as §1

mubritinib = compound: FC(F)(F)c1ccc(/C=C/c2nc(COc3ccc(CCCCn4ccnn4)cc3)co2)cc1 [mubritinib]
How it was run: as §1

[4] = compound: NC(=O)Nc1cc(-c2cccc(F)c2)sc1C(=O)N[C@H]1CCCNC1
How it was run: as §1

[5] = compound: NC(=O)c1cnc(N[C@@H]2CCCC[C@@H]2N)nc1Nc1cccc(-n2nccn2)c1
How it was run: as §1

[6] = compound: NC1(c2ccc(-c3nc4ccn5c(=O)[nH]nc5c4cc3-c3ccccc3)cc2)CCC1
How it was run: as §1

[7] = compound: NCC(=O)Nc1ccc(-n2nc(C(F)(F)F)cc2-c2ccc3c(ccc4ccccc43)c2)cc1
How it was run: as §1

entinostat = compound: Nc1ccccc1NC(=O)c1ccc(CNC(=O)OCc2cccnc2)cc1 [entinostat]
How it was run: as §1

vorinostat = compound: O=C(CCCCCCC(=O)Nc1ccccc1)NO [vorinostat]
How it was run: as §1

citarinostat = compound: O=C(CCCCCCNC(=O)c1cnc(N(c2ccccc2)c2ccccc2Cl)nc1)NO [citarinostat]
How it was run: as §1

silmitasertib = compound: O=C(O)c1ccc2c(c1)nc(Nc1cccc(Cl)c1)c1ccncc12 [silmitasertib]
How it was run: as §1

[8] = compound: O=C1NC(=O)C(c2cnc3ccccn23)=C1c1cn2c3c(cc(F)cc13)CN(C(=O)N1CCCCC1)CC2
How it was run: as §1

[9] = compound: c1cc(OCCN2CCCCC2)cc(-c2n[nH]c3ccc(-c4nnc[nH]4)cc23)c1
How it was run: as §1

nilotinib = compound: Cc1cn(-c2cc(NC(=O)c3ccc(C)c(Nc4nccc(-c5cccnc5)n4)c3)cc(C(F)(F)F)c2)cn1 [nilotinib]
How it was run: as §1

[10] = compound: Cc1nc(Nc2n[nH]c3c2CN(C(=O)N[C@H](CN(C)C)c2ccccc2)C3(C)C)c2sccc2n1
How it was run: as §1

[11] = compound: Cc1ncc(-c2ccnc(Nc3ccc(S(C)(=O)=O)cc3)n2)n1C(C)C
How it was run: as §1

Chain of UniProt Q92556 (Q92556 whole entry, looked up): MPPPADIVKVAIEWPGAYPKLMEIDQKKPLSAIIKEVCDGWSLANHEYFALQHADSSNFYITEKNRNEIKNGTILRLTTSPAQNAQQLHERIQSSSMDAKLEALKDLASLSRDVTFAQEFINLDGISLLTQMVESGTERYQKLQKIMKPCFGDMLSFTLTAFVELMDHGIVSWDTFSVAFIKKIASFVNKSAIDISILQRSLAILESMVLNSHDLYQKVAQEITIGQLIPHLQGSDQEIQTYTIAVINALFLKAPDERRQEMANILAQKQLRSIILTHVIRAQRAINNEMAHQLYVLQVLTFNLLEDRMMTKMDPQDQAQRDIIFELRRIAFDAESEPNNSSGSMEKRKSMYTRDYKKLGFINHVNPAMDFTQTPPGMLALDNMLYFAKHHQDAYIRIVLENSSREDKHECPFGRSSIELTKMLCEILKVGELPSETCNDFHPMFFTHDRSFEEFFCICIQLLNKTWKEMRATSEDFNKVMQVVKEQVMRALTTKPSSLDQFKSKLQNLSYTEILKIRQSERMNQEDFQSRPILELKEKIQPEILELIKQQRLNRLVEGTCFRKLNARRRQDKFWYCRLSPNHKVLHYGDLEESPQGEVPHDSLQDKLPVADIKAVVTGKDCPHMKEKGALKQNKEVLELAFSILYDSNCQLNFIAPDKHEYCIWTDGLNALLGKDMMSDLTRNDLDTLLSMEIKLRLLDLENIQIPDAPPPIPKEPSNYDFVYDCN
Chain of UniProt Q8WV16 (Q8WV16 whole entry, looked up): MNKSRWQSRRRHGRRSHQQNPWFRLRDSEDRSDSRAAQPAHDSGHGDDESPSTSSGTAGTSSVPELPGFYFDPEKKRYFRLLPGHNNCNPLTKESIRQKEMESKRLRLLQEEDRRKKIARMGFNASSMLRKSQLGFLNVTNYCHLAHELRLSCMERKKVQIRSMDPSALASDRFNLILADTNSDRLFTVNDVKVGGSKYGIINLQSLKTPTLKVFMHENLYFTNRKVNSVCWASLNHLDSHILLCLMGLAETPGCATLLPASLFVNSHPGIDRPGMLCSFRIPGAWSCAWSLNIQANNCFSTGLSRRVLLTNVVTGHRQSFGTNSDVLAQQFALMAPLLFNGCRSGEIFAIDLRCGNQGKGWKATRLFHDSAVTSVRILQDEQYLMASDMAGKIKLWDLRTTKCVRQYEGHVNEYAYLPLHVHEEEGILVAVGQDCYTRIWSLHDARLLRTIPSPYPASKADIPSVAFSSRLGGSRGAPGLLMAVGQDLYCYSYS
Chain of UniProt P32519 (P32519 whole entry, looked up): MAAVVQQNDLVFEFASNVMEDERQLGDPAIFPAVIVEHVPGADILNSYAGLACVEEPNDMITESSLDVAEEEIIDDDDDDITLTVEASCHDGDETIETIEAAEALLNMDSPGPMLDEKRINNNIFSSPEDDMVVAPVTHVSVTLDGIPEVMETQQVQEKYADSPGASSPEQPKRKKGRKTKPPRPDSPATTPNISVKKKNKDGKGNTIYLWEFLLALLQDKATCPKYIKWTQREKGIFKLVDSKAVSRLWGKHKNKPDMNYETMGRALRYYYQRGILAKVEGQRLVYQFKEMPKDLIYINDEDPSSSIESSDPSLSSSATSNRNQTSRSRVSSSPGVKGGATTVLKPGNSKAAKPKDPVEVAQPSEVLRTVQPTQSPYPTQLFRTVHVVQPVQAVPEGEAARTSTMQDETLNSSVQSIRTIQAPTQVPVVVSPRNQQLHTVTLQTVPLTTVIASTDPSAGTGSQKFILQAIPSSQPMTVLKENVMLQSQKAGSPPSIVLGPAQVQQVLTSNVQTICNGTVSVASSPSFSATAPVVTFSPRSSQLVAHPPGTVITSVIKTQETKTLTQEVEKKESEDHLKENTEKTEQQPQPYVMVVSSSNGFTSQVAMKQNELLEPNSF
Chain of UniProt P25774 (P25774 whole entry, looked up): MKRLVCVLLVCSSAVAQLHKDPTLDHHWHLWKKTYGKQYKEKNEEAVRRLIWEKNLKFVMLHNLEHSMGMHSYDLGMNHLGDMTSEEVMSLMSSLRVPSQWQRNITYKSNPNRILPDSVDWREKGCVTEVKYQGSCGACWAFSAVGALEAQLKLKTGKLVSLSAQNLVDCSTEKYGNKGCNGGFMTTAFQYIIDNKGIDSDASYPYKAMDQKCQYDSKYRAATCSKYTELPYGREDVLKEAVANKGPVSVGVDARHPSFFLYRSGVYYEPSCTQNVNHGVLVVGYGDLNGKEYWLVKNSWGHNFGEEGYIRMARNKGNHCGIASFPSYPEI
Chain of UniProt Q3B7T1 (Q3B7T1 whole entry, looked up): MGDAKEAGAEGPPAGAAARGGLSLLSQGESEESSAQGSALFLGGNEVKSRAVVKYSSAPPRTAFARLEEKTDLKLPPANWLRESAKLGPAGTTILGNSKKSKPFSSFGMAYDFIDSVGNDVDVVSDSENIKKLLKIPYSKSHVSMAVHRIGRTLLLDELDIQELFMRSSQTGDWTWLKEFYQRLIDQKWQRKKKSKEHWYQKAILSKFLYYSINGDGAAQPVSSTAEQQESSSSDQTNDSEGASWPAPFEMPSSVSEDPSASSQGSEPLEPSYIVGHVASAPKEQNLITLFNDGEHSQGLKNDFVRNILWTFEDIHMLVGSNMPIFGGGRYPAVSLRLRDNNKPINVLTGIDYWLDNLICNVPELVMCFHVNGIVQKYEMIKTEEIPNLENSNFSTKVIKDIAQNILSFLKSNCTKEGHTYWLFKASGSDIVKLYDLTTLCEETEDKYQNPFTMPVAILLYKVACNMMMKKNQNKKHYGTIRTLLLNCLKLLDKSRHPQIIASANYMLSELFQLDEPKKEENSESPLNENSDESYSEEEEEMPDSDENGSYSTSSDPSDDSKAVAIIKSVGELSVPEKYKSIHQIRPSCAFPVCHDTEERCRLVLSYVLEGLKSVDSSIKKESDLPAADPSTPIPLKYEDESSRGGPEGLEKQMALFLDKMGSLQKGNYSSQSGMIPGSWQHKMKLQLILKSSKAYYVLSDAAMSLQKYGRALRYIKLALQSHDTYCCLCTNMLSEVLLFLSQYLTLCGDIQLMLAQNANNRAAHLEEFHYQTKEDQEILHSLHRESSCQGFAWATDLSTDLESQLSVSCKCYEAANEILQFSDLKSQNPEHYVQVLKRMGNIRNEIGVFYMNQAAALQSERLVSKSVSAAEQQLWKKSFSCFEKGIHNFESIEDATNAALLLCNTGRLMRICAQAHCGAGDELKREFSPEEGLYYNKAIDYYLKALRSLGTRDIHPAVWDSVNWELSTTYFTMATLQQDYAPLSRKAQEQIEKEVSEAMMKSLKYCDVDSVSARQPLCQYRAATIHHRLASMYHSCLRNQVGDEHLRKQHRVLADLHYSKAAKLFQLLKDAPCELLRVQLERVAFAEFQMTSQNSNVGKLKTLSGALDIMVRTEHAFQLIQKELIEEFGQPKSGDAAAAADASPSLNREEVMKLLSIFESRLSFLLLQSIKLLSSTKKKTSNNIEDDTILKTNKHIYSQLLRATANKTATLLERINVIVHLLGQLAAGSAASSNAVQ
Chain of UniProt Q01780 (Q01780 whole entry, looked up): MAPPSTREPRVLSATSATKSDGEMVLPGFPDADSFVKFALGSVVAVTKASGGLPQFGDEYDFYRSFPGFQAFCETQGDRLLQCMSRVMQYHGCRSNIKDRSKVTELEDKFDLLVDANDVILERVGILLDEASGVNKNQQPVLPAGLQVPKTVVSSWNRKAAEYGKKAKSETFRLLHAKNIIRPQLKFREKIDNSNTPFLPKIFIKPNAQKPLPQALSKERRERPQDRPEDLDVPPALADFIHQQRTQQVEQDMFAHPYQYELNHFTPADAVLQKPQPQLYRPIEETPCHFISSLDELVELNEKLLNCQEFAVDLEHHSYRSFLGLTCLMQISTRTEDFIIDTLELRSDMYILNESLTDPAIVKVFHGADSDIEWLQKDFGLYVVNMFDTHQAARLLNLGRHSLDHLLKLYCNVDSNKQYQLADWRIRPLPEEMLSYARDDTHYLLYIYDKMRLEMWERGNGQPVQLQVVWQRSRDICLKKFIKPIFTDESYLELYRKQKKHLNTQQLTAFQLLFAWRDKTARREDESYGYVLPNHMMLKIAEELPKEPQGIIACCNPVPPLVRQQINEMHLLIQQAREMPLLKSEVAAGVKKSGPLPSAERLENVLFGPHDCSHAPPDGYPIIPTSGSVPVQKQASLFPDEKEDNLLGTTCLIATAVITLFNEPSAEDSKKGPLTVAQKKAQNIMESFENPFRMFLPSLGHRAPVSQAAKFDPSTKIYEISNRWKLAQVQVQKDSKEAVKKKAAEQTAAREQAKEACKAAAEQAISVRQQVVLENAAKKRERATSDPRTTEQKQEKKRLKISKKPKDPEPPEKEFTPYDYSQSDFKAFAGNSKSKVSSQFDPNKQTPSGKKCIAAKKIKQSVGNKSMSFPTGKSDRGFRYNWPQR

Target	log2 fold change (bafetinib)	log2 fold change [1]	log2 fold change (dasatinib)	log2 fold change [2]	log2 fold change [3]	log2 fold change (tipifarnib)	log2 fold change (mubritinib)	log2 fold change [4]	log2 fold change [5]	log2 fold change [6]	log2 fold change [7]	log2 fold change (entinostat)	log2 fold change (vorinostat)	log2 fold change (citarinostat)	log2 fold change (silmitasertib)	log2 fold change [8]	log2 fold change [9]	log2 fold change (nilotinib)	log2 fold change [10]	log2 fold change [11]
EXOSC10 (UniProt Q01780)	-0.63 (active)	0	0.017	0.152	0.251	0.195	0.046	-0.49	-0.054	0.014	-0.189	-0.339	0.039	-0.125	0.041	-0.044	0.01	–	–	–
EDRF1 (UniProt Q3B7T1)	-0.04	-0.209	-0.157	-0.275	-0.114	–	0.045	-0.062	–	-0.044	–	-0.055	0.083	-0.044	-0.031	-0.057	-0.103	–	–	–
DNAH11 (UniProt Q96DT5)	0.097	-0.396	-0.036	-0.441	0.126	0.344	-0.276	-0.099	-0.064	0.346	0.044	-0.032	-0.24	-0.213	0.197	-0.098	-0.09	0.101	0.015	0.072
CTSS (UniProt P25774)	–	-0.063	0.052	-0.07	-0.028	–	–	-0.054	–	–	0.053	-0.013	0.15	0.19	–	–	-0.089	–	–	–
ELF1 (UniProt P32519)	–	–	-0.134	0.003	0.049	-0.024	–	-0.124	-0.044	–	–	-0.11	–	-0.089	–	-0.075	-0.18	0.096	-0.028	0.122
DCAF4 (UniProt Q8WV16)	–	-0.423 (active)	0.11	–	0.079	–	0.094	-0.046	–	-0.127	–	0.005	0.238	-0.1	0.066	-0.096	-0.094	-0.204	-0.007	-0.093
ELMO1 (UniProt Q92556)	0.033	–	0.03	–	0.06	–	-0.087	-0.07	–	-0.146	-0.316	0.093	–	–	0.04	-0.104	–	-0.038	0.026	-0.001
